Measured values from PubChem BioAssay AID1159580 (chemical genetic matrix, 2015).
Among all 5,500 compounds or so, about 2,000 (36%) were called active. Another 18% or so got no clear call; they are omitted. No stated cut-off is given here; in the data, active means normalized growth mostly below about 0.91 (no sharp cut-off); inconclusive means no clear call, values can overlap the other calls; inactive means mostly above about 0.92. Some of the results follow.

Assay: chemical genetic growth profiling, strain panel (AID 1159580);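 further: tested at 20 µM; growth read once vehicle control cultures reached saturation at 30 °C; 1 = growth at the plate median or of vehicle wells; lower values mean less growth of the strain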
Details: growth OD
[1] = S. cerevisiae deletion strains, locus YDL101C, strain DUN1, hits give low values
[2] = S. cerevisiae deletion strains, locus YHR030C, strain SLT2, hits give low values

Measured: normalized growth

O=C1NC(=O)/C(=C/c2ccc(OS(=O)(=O)c3ccc(Cl)cc3)cc2)N1
inactive: S. cerevisiae deletion strains, locus YAL013W, strain DEP1, hits give low values 1 | S. cerevisiae deletion strains, locus YBR229C, strain ROT2, hits give low values 1.03 | [1] 0.983 | S. cerevisiae deletion strains, locus YDL134C, strain PPH21, hits give low values 0.991 | S. cerevisiae deletion strains, locus YDR150W, strain NUM1, hits give low values 0.957 | S. cerevisiae deletion strains, locus YEL061C, strain CIN8, hits give low values 1.01 | S. cerevisiae deletion strains, locus YGR078C, strain PAC10, hits give low values 0.983 | S. cerevisiae deletion strains, locus YGR229C, strain SMI1, hits give low values 1.01 | [2] 0.989 | S. cerevisiae deletion strains, locus YHR087W, strain rtc3, hits give low values 1.02 | S. cerevisiae deletion strains, locus YJL187C, strain SWE1, hits give low values 1.04 | S. cerevisiae deletion strains, locus YJR043C, strain POL32, hits give low values 0.982 | S. cerevisiae deletion strains, locus YJR075W, strain HOC1, hits give low values 1.03 | S. cerevisiae deletion strains, locus YLR039C, strain RIC1, hits give low values 1.02 | S. cerevisiae deletion strains, locus YLR058C, strain SHM2 (second series), hits give low values 1.02 | S. cerevisiae deletion strains, locus YLR085C, strain ARP6, hits give low values 0.999 | S. cerevisiae deletion strains, locus YLR262C, strain YPT6, hits give low values 0.996 | S. cerevisiae deletion strains, locus YML094W, strain GIM5, hits give low values 1 | S. cerevisiae deletion strains, locus YMR219W, strain ESC1, hits give low values 1.01 | S. cerevisiae deletion strains, locus YMR263W, strain SAP30, hits give low values 1 | S. cerevisiae deletion strains, locus YNL128W, strain TEP1, hits give low values 0.978 | S. cerevisiae deletion strains, locus YNL153C, strain GIM3, hits give low values 0.99 | S. cerevisiae deletion strains, locus YNL298W, strain CLA4 (second series), hits give low values 0.976 | S. cerevisiae deletion strains, locus YNL322C, strain KRE1, hits give low values 0.998 | S. cerevisiae deletion strains, locus YNR030W, strain Alg12, hits give low values 1 | S. cerevisiae deletion strains, locus YPL055C, strain LGE1, hits give low values 1.06 | S. cerevisiae deletion strains, locus YPL241C, strain CIN2, hits give low values 1 | S. cerevisiae deletion strains, locus YPR135W, strain CTF4, hits give low values 0.978 | S. cerevisiae strains, strain wild type, hits give low values 0.964

O=C1Nc2ccccc2/C1=C/c1ccc(C(F)(F)F)cc1Cl
active: [2] 0.741 | S. cerevisiae deletion strains, locus YLR113W, strain HOG1, hits give low values 0.78 | S. cerevisiae deletion strains, locus YPL256C, strain CLN2, hits give low values 0.827
inactive: S. cerevisiae deletion strains, locus YAR019C, strain CDC15, hits give low values 0.978 | S. cerevisiae deletion strains, locus YBL105C, strain PKC1, hits give low values 0.965 | S. cerevisiae deletion strains, locus YBR135W, strain CKS1, hits give low values 0.966 | S. cerevisiae deletion strains, locus YBR136W, strain MEC1, hits give low values 0.982 | S. cerevisiae deletion strains, locus YBR160W, strain CDC28, hits give low values 0.979 | S. cerevisiae deletion strains, locus YDL017W, strain CDC7, hits give low values 0.972 | S. cerevisiae deletion strains, locus YDL028C, strain MPS1, hits give low values 0.977 | [1] 0.983 | S. cerevisiae deletion strains, locus YDL108W, strain KIN28, hits give low values 0.974 | S. cerevisiae deletion strains, locus YDL132W, strain cdc53, hits give low values 0.982 | S. cerevisiae deletion strains, locus YDL214C, strain PRR2, hits give low values 0.884 | S. cerevisiae deletion strains, locus YDR052C, strain DBF4, hits give low values 0.979 | S. cerevisiae deletion strains, locus YDR054C, strain cdc34, hits give low values 0.958 | S. cerevisiae deletion strains, locus YDR226W, strain ADK1, hits give low values 0.961 | S. cerevisiae deletion strains, locus YDR477W, strain SNF1, hits give low values 0.93 | S. cerevisiae deletion strains, locus YER123W, strain YCK3, hits give low values 0.939 | S. cerevisiae deletion strains, locus YER133W, strain GLC7, hits give low values 0.953 | S. cerevisiae deletion strains, locus YFL009W, strain cdc4, hits give low values 0.976 | S. cerevisiae deletion strains, locus YFL029C, strain CAK1, hits give low values 0.979 | S. cerevisiae deletion strains, locus YFR003C, strain YPI1, hits give low values 0.973 | S. cerevisiae deletion strains, locus YFR019W, strain FAB1, hits give low values 0.979 | S. cerevisiae deletion strains, locus YFR028C, strain CDC14, hits give low values 0.974 | S. cerevisiae deletion strains, locus YGR040W, strain KSS1, hits give low values 0.931 | S. cerevisiae deletion strains, locus YGR052W, strain FMP48, hits give low values 0.896 | S. cerevisiae deletion strains, locus YGR092W, strain DBF2, hits give low values 0.905 | S. cerevisiae deletion strains, locus YHR079C, strain IRE1, hits give low values 0.883 | S. cerevisiae deletion strains, locus YHR082C, strain KSP1, hits give low values 0.934 | S. cerevisiae deletion strains, locus YHR205W, strain SCH9, hits give low values 0.84 | S. cerevisiae deletion strains, locus YIL147C, strain SLN1, hits give low values 0.973 | S. cerevisiae deletion strains, locus YJL095W, strain BCK1, hits give low values 0.918 | S. cerevisiae deletion strains, locus YJL128C, strain PBS2, hits give low values 0.903 | S. cerevisiae deletion strains, locus YJL157C, strain FAR1, hits give low values 0.958 | S. cerevisiae deletion strains, locus YJR016C, strain ILV3, hits give low values 0.98 | S. cerevisiae deletion strains, locus YJR066W, strain TOR1 (second series), hits give low values 0.955 | S. cerevisiae deletion strains, locus YJR066W, strain TOR1, hits give low values 0.899 | S. cerevisiae deletion strains, locus YKL048C, strain ELM1, hits give low values 0.958 | S. cerevisiae deletion strains, locus YKL067W, strain YNK1, hits give low values 0.877 | S. cerevisiae deletion strains, locus YKL101W, strain HSL1, hits give low values 0.891 | S. cerevisiae deletion strains, locus YKL193C, strain SDS22, hits give low values 0.969 | S. cerevisiae deletion strains, locus YKL203C, strain TOR2, hits give low values 0.995 | S. cerevisiae deletion strains, locus YLR133W, strain CKI1, hits give low values 0.932 | S. cerevisiae deletion strains, locus YLR403W, strain SFP1, hits give low values 0.952 | S. cerevisiae deletion strains, locus YML070W, strain DAK1, hits give low values 0.936 | S. cerevisiae deletion strains, locus YMR001C, strain CDC5, hits give low values 0.968 | S. cerevisiae deletion strains, locus YMR205C, strain PFK2 (second series), hits give low values 0.931 | S. cerevisiae deletion strains, locus YMR277W, strain FCP1, hits give low values 0.963 | S. cerevisiae deletion strains, locus YNL006W, strain LST8, hits give low values 0.979 | S. cerevisiae deletion strains, locus YNL020C, strain ARK1, hits give low values 0.916 | S. cerevisiae deletion strains, locus YNL161W, strain CBK1, hits give low values 0.972 | S. cerevisiae deletion strains, locus YNL183C, strain NPR1, hits give low values 0.881 | S. cerevisiae deletion strains, locus YNL207W, strain RIO2, hits give low values 0.98 | S. cerevisiae deletion strains, locus YNL222W, strain SSU72, hits give low values 0.968 | S. cerevisiae deletion strains, locus YNL307C, strain MCK1 (second series), hits give low values 0.882 | S. cerevisiae deletion strains, locus YOL078W, strain AVO1, hits give low values 0.966 | S. cerevisiae deletion strains, locus YOL136C, strain PFK27, hits give low values 0.93 | S. cerevisiae deletion strains, locus YOR061W, strain CKA2, hits give low values 0.929 | S. cerevisiae deletion strains, locus YOR119C, strain RIO1, hits give low values 0.926 | S. cerevisiae deletion strains, locus YOR231W, strain MKK1, hits give low values 0.914 | S. cerevisiae deletion strains, locus YOR329C, strain SCD5, hits give low values 0.972 | S. cerevisiae deletion strains, locus YPL031C, strain PHO85, hits give low values 0.932 | S. cerevisiae deletion strains, locus YPL153C, strain RAD53, hits give low values 0.934 | S. cerevisiae deletion strains, locus YPL204W, strain HRR25, hits give low values 0.916 | S. cerevisiae deletion strains, locus YPL209C, strain IPL1, hits give low values 0.974 | S. cerevisiae deletion strains, locus YPR025C, strain CCL1, hits give low values 0.97 | S. cerevisiae deletion strains, locus YPR106W, strain ISR1, hits give low values 0.958 | S. cerevisiae deletion strains, locus YPR111W, strain DBF20, hits give low values 0.936 | S. cerevisiae deletion strains, strain NNK1, hits give low values 0.97 | S. cerevisiae deletion strains, strain TSCII, hits give low values 0.963
